Laboratory results published in PubChem BioAssay (EPA / NIEHS).
Records with an inconclusive call do not appear. Active and inactive are the calls of the source. The calls were made as follows: active = hit-call score of the fitted dose curve at least 0.9, where 1 is the maximum; inconclusive = response in the unintended direction; inactive = score below 0.9.

Biological target: Retinoic acid receptor RXR-alpha (Homo sapiens) (UniProt P19793)
Assay: OT_NURR1_NURR1RXRa_1440: Odyssey Thera (OT) 24-hour HEK293T Protein Complementation Assay for Nurr1/retinoid X receptor (RXR) (AID 2283386)
Method in brief: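 Fluorescence PCA read-out; HEK293T; 24 h post-dose; bait/prey fused to reporter fragments; gain-of-signal fit vs DMSO negative control.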

Sequence of Retinoic acid receptor RXR-alpha (Homo sapiens) (P19793 whole entry, looked up): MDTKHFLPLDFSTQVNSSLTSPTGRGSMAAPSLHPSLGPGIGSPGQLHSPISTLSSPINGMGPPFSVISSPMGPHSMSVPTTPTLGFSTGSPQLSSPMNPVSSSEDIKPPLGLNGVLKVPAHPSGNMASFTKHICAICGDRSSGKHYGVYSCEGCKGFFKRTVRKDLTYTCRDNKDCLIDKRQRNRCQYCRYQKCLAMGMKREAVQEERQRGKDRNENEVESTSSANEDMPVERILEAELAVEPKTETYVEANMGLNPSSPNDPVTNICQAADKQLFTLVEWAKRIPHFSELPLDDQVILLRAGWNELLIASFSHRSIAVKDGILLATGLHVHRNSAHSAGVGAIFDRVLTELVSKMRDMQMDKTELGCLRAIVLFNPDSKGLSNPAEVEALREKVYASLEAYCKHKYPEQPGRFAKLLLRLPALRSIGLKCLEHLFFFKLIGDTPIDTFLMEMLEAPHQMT

SMILES | outcome | AC50
COCCOCCOCCOC | inactive | –
O=C(NS(=O)(=O)/C=C/c1ccccc1)c1ccc(F)cc1Cl | – | 15.2 µM (active)
CNCc1ccc(NC(=O)c2c[nH]c3c2C(=O)CCC3)cc1 | inactive | –
C1=CCCC=CCCC=CCC1 | inactive | –
CC[C@H]1OC(=O)[C@H](C)[C@@H](O[C@H]2C[C@@](C)(OC)[C@@H](O)[C@H](C)O2)[C@H](C)[C@@H](O[C@@H]2O[C@H](C)C[C@H](N(C)C)[C@H]2O)[C@](C)(O)C[C@@H](C)C(=O)[C@H](C)[C@@H](O)[C@]1(C)O | inactive | –
Cn1c(=O)c2c(ncn2C)n(C)c1=O | inactive | –
CC(O)CN(CCN(CC(C)O)CC(C)O)CC(C)O (configuration not stated) | inactive | –
CC(=O)OCCC(C)C | inactive | –
CC(C)=CCC/C(C)=C/CO | inactive | –
CC1(C)C(=O)N(Br)C(=O)N1Br | inactive | –
CCOC(=O)CC(CC(=O)OCC)(OC(C)=O)C(=O)OCC | inactive | –
O=C1CCC(N2C(=O)c3ccccc3C2=O)C(=O)N1 (configuration not stated) | inactive | –
CCCCC(CC)COC(=O)c1ccc(C(=O)OCC(CC)CCCC)cc1 (configuration not stated) | inactive | –
CCNc1ccccc1 | inactive | –
O=c1n(CC2CO2)c(=O)n(CC2CO2)c(=O)n1CC1CO1 (configuration not stated) | inactive | –
CCn1nc(Cc2ccccc2)cc1C1CCN(C[C@H]2C[C@H](N(C)[C@@H](C(=O)O)C(C)C)C[C@@H]2c2cccc(F)c2)CC1 | inactive | –
CCCN(C1CCN(C(=O)C2CCNCC2)CC1)[C@@H]1CCc2ccc(OC)cc2C1 | – | 64.8 µM (active)
O=C(O)c1cc(N=Nc2ccc(S(=O)(=O)Nc3ccccn3)cc2)ccc1O | inactive | –
C1N2CN3CN1CN(C2)C3 | inactive | –
CC(C)=CCC/C(C)=C\CO | inactive | –
Clc1nc(Cl)c(Cl)c(Cl)c1Cl | inactive | –
CCCCC(CC)COC(=O)CCCCCCCCC(=O)OCC(CC)CCCC (configuration not stated) | inactive | –
Cn1cnc([N+](=O)[O-])c1Sc1ncnc2nc[nH]c12 | inactive | –
O=C(O)c1cccc(Oc2ccccc2)c1 | inactive | –
CC/C(=C\C(=N/O)C(N)=O)C(C)[N+](=O)[O-] (configuration not stated) | inactive | –
Cc1ccc(C)c(O)c1 | inactive | –
O=C(O)CCN(C1(C(=O)NO)CCCC1)S(=O)(=O)c1ccc(Oc2ccc(F)cc2)cc1 | inactive | –
O=C(CCCCCCCCc1cccnc1)N1CCC(C=C(c2ccccc2)c2ccccc2)CC1 | – | 12 µM (active)
O=C1OC(=O)C2C3C=CC(C3)C12 (configuration not stated) | inactive | –

Biological target: Peroxisome proliferator-activated receptor gamma (Homo sapiens) (UniProt P37231)
Sequence (P37231 whole entry, looked up): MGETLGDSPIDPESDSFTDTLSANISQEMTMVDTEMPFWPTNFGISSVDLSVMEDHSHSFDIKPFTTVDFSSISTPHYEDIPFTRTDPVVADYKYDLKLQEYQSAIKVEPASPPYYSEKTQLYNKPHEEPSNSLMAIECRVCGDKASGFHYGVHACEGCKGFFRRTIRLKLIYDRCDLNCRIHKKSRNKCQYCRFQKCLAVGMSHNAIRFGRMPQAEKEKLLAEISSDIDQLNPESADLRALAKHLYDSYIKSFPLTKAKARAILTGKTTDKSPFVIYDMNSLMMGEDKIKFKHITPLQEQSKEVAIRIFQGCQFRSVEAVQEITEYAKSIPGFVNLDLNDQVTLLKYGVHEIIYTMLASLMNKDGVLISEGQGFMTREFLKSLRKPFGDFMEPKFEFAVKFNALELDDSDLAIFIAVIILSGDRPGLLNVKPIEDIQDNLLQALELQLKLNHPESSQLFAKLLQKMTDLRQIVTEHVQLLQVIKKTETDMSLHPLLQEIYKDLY
Assay: OT_PPARg_PPARgSRC1_0480: Odyssey Thera (OT) 8-hour Protein-Complementation Assay for Peroxisome Proliferator-activated Receptor Gamma / SRC-1 Co-activator (AID 2283387)
Method in brief: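 Split-YFP (IFP1/IFP2) PPARg/SRC-1 reporter, HEK293T, 37 °C, 5% CO2; 8 h compound; formaldehyde fix + Draq5; high-content imaging, N/C ratio, ≥350 cells/image, positive direction vs DMSO.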

SMILES | outcome
COCCOCCOCCOC | inactive
O=C(NS(=O)(=O)/C=C/c1ccccc1)c1ccc(F)cc1Cl | inactive
CNCc1ccc(NC(=O)c2c[nH]c3c2C(=O)CCC3)cc1 | inactive
C1=CCCC=CCCC=CCC1 | inactive
CC[C@H]1OC(=O)[C@H](C)[C@@H](O[C@H]2C[C@@](C)(OC)[C@@H](O)[C@H](C)O2)[C@H](C)[C@@H](O[C@@H]2O[C@H](C)C[C@H](N(C)C)[C@H]2O)[C@](C)(O)C[C@@H](C)C(=O)[C@H](C)[C@@H](O)[C@]1(C)O | inactive
Cn1c(=O)c2c(ncn2C)n(C)c1=O | inactive
CC(O)CN(CCN(CC(C)O)CC(C)O)CC(C)O (configuration not stated) | inactive
CC(=O)OCCC(C)C | inactive
CC(C)=CCC/C(C)=C/CO | inactive
CC1(C)C(=O)N(Br)C(=O)N1Br | inactive
CCOC(=O)CC(CC(=O)OCC)(OC(C)=O)C(=O)OCC | inactive
O=C1CCC(N2C(=O)c3ccccc3C2=O)C(=O)N1 (configuration not stated) | inactive
CCCCC(CC)COC(=O)c1ccc(C(=O)OCC(CC)CCCC)cc1 (configuration not stated) | inactive
CCNc1ccccc1 | inactive
O=c1n(CC2CO2)c(=O)n(CC2CO2)c(=O)n1CC1CO1 (configuration not stated) | inactive
CCn1nc(Cc2ccccc2)cc1C1CCN(C[C@H]2C[C@H](N(C)[C@@H](C(=O)O)C(C)C)C[C@@H]2c2cccc(F)c2)CC1 | inactive
CCCN(C1CCN(C(=O)C2CCNCC2)CC1)[C@@H]1CCc2ccc(OC)cc2C1 | inactive
O=C(O)c1cc(N=Nc2ccc(S(=O)(=O)Nc3ccccn3)cc2)ccc1O | inactive
C1N2CN3CN1CN(C2)C3 | inactive
CC(C)=CCC/C(C)=C\CO | inactive
Clc1nc(Cl)c(Cl)c(Cl)c1Cl | inactive
CCCCC(CC)COC(=O)CCCCCCCCC(=O)OCC(CC)CCCC (configuration not stated) | inactive
Cn1cnc([N+](=O)[O-])c1Sc1ncnc2nc[nH]c12 | inactive
O=C(O)c1cccc(Oc2ccccc2)c1 | inactive
CC/C(=C\C(=N/O)C(N)=O)C(C)[N+](=O)[O-] (configuration not stated) | inactive
Cc1ccc(C)c(O)c1 | inactive
O=C(O)CCN(C1(C(=O)NO)CCCC1)S(=O)(=O)c1ccc(Oc2ccc(F)cc2)cc1 | inactive
O=C(CCCCCCCCc1cccnc1)N1CCC(C=C(c2ccccc2)c2ccccc2)CC1 | inactive
O=C1OC(=O)C2C3C=CC(C3)C12 (configuration not stated) | inactive

Biological target: Peroxisome proliferator-activated receptor gamma (Homo sapiens) (UniProt P37231)
Assay: OT_PPARg_PPARgSRC1_1440: Odyssey Thera (OT) 24-hour Protein-Complementation Assay for Peroxisome Proliferator-activated Receptor Gamma/ SRC-1 Co-activator (AID 2283388)
Method in brief: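 HEK293T transiently transfected with PPARg/SRC-1 split-Venus YFP fusions 48 h before dosing, then treated 24 h at 37C. Fixed cells imaged; nuclear/cytoplasmic 488 nm fluorescence ratio, gain of signal versus DMSO.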

SMILES | outcome | AC50
COCCOCCOCCOC | inactive | –
O=C(NS(=O)(=O)/C=C/c1ccccc1)c1ccc(F)cc1Cl | – | 50 µM (active)
CNCc1ccc(NC(=O)c2c[nH]c3c2C(=O)CCC3)cc1 | inactive | –
C1=CCCC=CCCC=CCC1 | inactive | –
CC[C@H]1OC(=O)[C@H](C)[C@@H](O[C@H]2C[C@@](C)(OC)[C@@H](O)[C@H](C)O2)[C@H](C)[C@@H](O[C@@H]2O[C@H](C)C[C@H](N(C)C)[C@H]2O)[C@](C)(O)C[C@@H](C)C(=O)[C@H](C)[C@@H](O)[C@]1(C)O | inactive | –
Cn1c(=O)c2c(ncn2C)n(C)c1=O | inactive | –
CC(O)CN(CCN(CC(C)O)CC(C)O)CC(C)O (configuration not stated) | inactive | –
CC(=O)OCCC(C)C | inactive | –
CC(C)=CCC/C(C)=C/CO | inactive | –
CC1(C)C(=O)N(Br)C(=O)N1Br | inactive | –
CCOC(=O)CC(CC(=O)OCC)(OC(C)=O)C(=O)OCC | inactive | –
O=C1CCC(N2C(=O)c3ccccc3C2=O)C(=O)N1 (configuration not stated) | inactive | –
CCCCC(CC)COC(=O)c1ccc(C(=O)OCC(CC)CCCC)cc1 (configuration not stated) | inactive | –
CCNc1ccccc1 | inactive | –
O=c1n(CC2CO2)c(=O)n(CC2CO2)c(=O)n1CC1CO1 (configuration not stated) | inactive | –
CCn1nc(Cc2ccccc2)cc1C1CCN(C[C@H]2C[C@H](N(C)[C@@H](C(=O)O)C(C)C)C[C@@H]2c2cccc(F)c2)CC1 | inactive | –
CCCN(C1CCN(C(=O)C2CCNCC2)CC1)[C@@H]1CCc2ccc(OC)cc2C1 | inactive | –
O=C(O)c1cc(N=Nc2ccc(S(=O)(=O)Nc3ccccn3)cc2)ccc1O | inactive | –
C1N2CN3CN1CN(C2)C3 | inactive | –
CC(C)=CCC/C(C)=C\CO | inactive | –
Clc1nc(Cl)c(Cl)c(Cl)c1Cl | inactive | –
CCCCC(CC)COC(=O)CCCCCCCCC(=O)OCC(CC)CCCC (configuration not stated) | inactive | –
Cn1cnc([N+](=O)[O-])c1Sc1ncnc2nc[nH]c12 | inactive | –
O=C(O)c1cccc(Oc2ccccc2)c1 | inactive | –
CC/C(=C\C(=N/O)C(N)=O)C(C)[N+](=O)[O-] (configuration not stated) | inactive | –
Cc1ccc(C)c(O)c1 | inactive | –
O=C(O)CCN(C1(C(=O)NO)CCCC1)S(=O)(=O)c1ccc(Oc2ccc(F)cc2)cc1 | inactive | –
O=C(CCCCCCCCc1cccnc1)N1CCC(C=C(c2ccccc2)c2ccccc2)CC1 | inactive | –
O=C1OC(=O)C2C3C=CC(C3)C12 (configuration not stated) | inactive | –
